FUS yeast rescue = qHTS for Suppressors of FUS Proteinopathy: Primary screen using FUS-linked yeast assay. 390,000 compounds, 0.24% hits. AID 1347120, 2019. S. cerevisiae FUS-expressing, growth rescue, OD600, 24 h. Potency, µM (doses to about 76.6 µM), most hits filed as activators;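 also: plate controls were DMSO vehicle for no effect and reference control for full effect; nearly all actives have a fitted effect of over 55% in size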
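Galactose (2%) drives FUS expression in yeast precultured in raffinose; seeding density OD 0.005. Test compounds incubated 24hr at 30C and 99% humidity before absorbance at 600 nm was measured.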
TDP-43 yeast inh = qHTS of TDP-43 Inhibitors; TDP-43 expressing yeast growth rescue, BacTiter-Glo, 24 h; Potency, µM (highest dose often 46.1 µM), inactives show top-dose growth rescue (activation), usual class: activators; 410,000 compounds, 1.8% hits; also: % of control where 0% means no effect; nearly all actives have a fitted effect of over 50% in size
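Readout is BacTiter-Glo luminescence of cell growth, so inhibitors register as activators. TDP-43-expressing yeast at OD600=0.02 in galactose medium, after raffinose pregrowth to mid-log, were incubated with compound for 24 hr at 30 deg C.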
aSyn yeast inh = qHTS of alpha-syn Inhibitors | Yeast expressing alpha-synuclein, growth rescue, BacTiter-Glo, 24 h | Potency, µM (top dose mostly 46.1 µM), for the others: top-dose growth rescue (activation), most hits filed as activators | 370,000 compounds, 0.14% hits | AID 652106, 2013; also: % of control where 0% means no effect; nearly all actives have a fitted effect of over 65% in size
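Readout is rescue of growth in alpha-synuclein-expressing yeast, so inhibitors of toxicity appear as activators. Growth after 24 hr at 30 deg C in galactose medium is quantified by luminescence.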
Abeta yeast res = qHTS for compounds that reverse cellular toxicity of Amyloid beta (A-beta) peptide in yeast: Primary Screen; yeast expressing A-beta42, growth rescue, OD600, 48 h; response scale: 0% DMSO, 100% iron-clioquinol control; 410,000 compounds, 0.063% hits; Potency, µM (series often up to 46.1 µM), usual class: activators; also: nearly all actives have a fitted effect of over 55% in size
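Growth rescue measured by 600 nm absorbance after 48 h yeast culture at 30 C with compound. Values normalized between DMSO and an equimolar ferric chloride plus clioquinol control.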
* = called active by the depositor; i = inactive; ? = inconclusive; · = no result given; [ ] = remark or other dose. An excerpt weighted towards active compounds, which were near 2.1% of everything screened. Calls follow the shape of the dose curve; as a rule, active = well fitted curve in the direction sought with a large enough effect; inconclusive = small, poorly fitted or top-dose-only effect, or another doubt; inactive = no such curve, though single readings can be large; an effect the other way counts as inactive or inconclusive. Potency is read from the fitted curve at half-maximal effect.

SMILES	FUS yeast rescue	TDP-43 yeast inh	aSyn yeast inh	Abeta yeast res
Cc1ccc(C)c(NC(=O)c2cnn(-c3cccc(F)c3)c2C2CCN(C(=O)OC(C)(C)C)CC2)c1	?	35.5µM*	·	i
Cc1ccc(OCC(=O)NNC(=S)NC(=O)C2CCCCC2)c(C)c1	i	12.6µM*	?	i
COc1ccc(NC(=O)C2CCCN2S(=O)(=O)c2cccc3cccnc23)c(OC)c1 (configuration not stated)	i	2.51µM*	-0.3%	i
CCOC(=O)c1nnc2ccnn2c1N	i	-15.3%	-17.3%	i
CC(C)C[C@@H](CN1CCC[C@H]1CN1C(=O)C(=O)NC[C@@H]1Cc1ccccc1)N1C[C@H](Cc2ccc(O)cc2)N(CCc2ccccc2)C(=O)C1=O	i	4.7%	0.0%	i
CC(C)NC(=S)NC(=O)c1ccc(-c2ccccc2)cc1	i	17.8µM*	-16.5%	i
O=C(OCC1OC2OC3(CCCCC3)OC2C2OC3(CCCCC3)OC12)c1ccccc1 (configuration not stated)	·	4.8%	-1.1%	i
CCOC(=O)Cc1csc(NC(=O)COc2ccc(OC)cc2)n1	i	12.6µM*	-9.8%	i
O=C(CSCc1ccccc1Cl)N/N=C/c1ccco1	i	12.6µM*	-8.6%	i
O=C(COc1ccc2ccccc2c1Br)N1CCCC1	i	11.2µM*	4.8%	i
COc1ccc(-c2csc(NC(=O)Cc3ccccc3F)n2)cc1OC	i	?	-36.0%	i
Cc1nc(-c2ccccc2)sc1C(=O)Nc1ccccc1F	i	12.6µM*	-0.1%	i
COc1ccc(Cl)cc1N(C)C(=O)c1ccc2c(=O)n3c(nc2c1)CCCCC3	i	?	·	i
Cc1ccc(/C=C/c2onc(C)c2S(=O)(=O)N2CCC(C(=O)Nc3ccc(Br)c(C)c3)CC2)cc1	i	7.3%	·	i
Cc1ccc(/C=C/C(=O)N2CCC(c3nc4ccccc4o3)CC2)cc1	i	5.7%	·	i
O=C(Cc1ccccc1F)Nc1nc(-c2ccc(F)cc2)cs1	i	12.6µM*	-6.6%	i
Cc1onc(-c2ccccc2)c1C(=O)OCC(=O)Nc1ccc(OC(F)(F)F)cc1	i	15.8µM*	-0.4%	i
CCOC(=O)N1CCN(c2nc(C)c3c(n2)CC(C)CC3=O)CC1 (configuration not stated)	i	20µM*	0.9%	i
Cc1cc(C)c2c(-n3cccc3)n[nH]c2n1	i	-9.9%	1.0%	i
CCOC(=O)c1c(C)n(C)c2ccc(OCC(O)Cn3nc(C)c(Br)c3C)cc12 (configuration not stated)	?	15.8µM*	18.7%	i
COc1ccc(-c2nnc(SCc3cc(C)cc(C)c3)o2)cc1	·	17.0%	-1.7%	i
O=C(COC(=O)/C=C/c1cccc(Cl)c1)Nc1cccc(S(=O)(=O)NC2=NCCC2)c1	?	3.0%	-17.1%	i
CCCOC(=O)c1ccc(-c2ccc(C=O)o2)cc1	i	-18.7%	-23.0%	i
COc1ccc(Oc2c(Br)cnn(Cc3cccc4ccccc34)c2=O)cc1	i	·	·	·
CC(C)(C)c1csc(N(CCC#N)CCC#N)n1	i	-2.4%	3.2%	i
SMILES	FUS yeast rescue	TDP-43 yeast inh	aSyn yeast inh	Abeta yeast res
COc1ccc(-n2nnc(-c3nsc(NC(=O)c4cccc(C)c4)n3)c2C)cc1OC	i	0.0%	·	i
O=C(O)c1ccc(SCc2ccccc2)nc1	i	12.6µM*	7.1%	i
CC(C)CC(=O)O/N=C1\C(=O)N(c2ccccc2)c2ccccc21	i	-13.7%	1.4%	i
CSc1nn(Cc2ccc(Cl)cc2)c(N(C(C)=O)C(C)=O)c1S(=O)(=O)c1ccccc1	i	?	·	i
O=C(COc1ccc2ccccc2c1Br)N1CCOCC1	i	16.7%	12.6%	i
COc1ccc(CN2C(=O)c3ccccc3C2c2nnnn2Cc2ccccc2)cc1OC (configuration not stated)	i	22.0%	7.4%	i
C=CCc1c(C)nc2nc(SCC(=O)Nc3cccc(Cl)c3)nn2c1C	i	31.6µM*	·	i
Cc1nc(-c2ccc(F)cc2)sc1CCNC(=O)c1ccccc1	i	17.8µM*	·	i
CC(C)C1OC(CCc2ccccc2)Cc2[nH][nH]c(=O)c21 (configuration not stated)	i	10.3%	1.5%	i
Cc1ccccc1CCNC(=O)c1cc(C2CC2)nc2c1cnn2C(C)C	i	35.5µM*	8.1%	i
Cc1cccc(C)c1OCCOC(=O)c1n[nH]c2ccccc12	i	-11.8%[1.82 µM]	2.4%	?
COc1cc(C(=O)N2CCN(S(=O)(=O)c3ccc(Cl)cc3)CC2)ccc1OCC(=O)N1CCOCC1	i	-13.8%	1.6%	i
COc1ccc(CNC(=O)c2cc(C3CC3)nc3c2cnn3C(C)C)cc1OC	i	12.2%	-0.7%	i
COc1ccc(CN(Cc2ccccn2)C(=O)CN2C(=O)COc3ccccc32)cc1	i	-17.2%	0.5%	i
Cc1ccccc1NC(=O)CSc1nnc(-c2ccco2)c(-c2ccco2)n1	i	6.8%	-1.4%	i
O=C(CSc1ncccn1)N/N=C/c1ccc(OC2CSC2)cc1	i	11.2µM*	6.2%	i
CC(C)OCc1cc(CN2CCN(c3cccc(C(F)(F)F)c3)CC2)c(O)c2ncccc12	i	0.0%	·	i
CCn1c(/C=C/c2ccc(O)c(O)c2)nc2ccccc2c1=O	i	6.1%	-2.4%	i
CCCN1C(=O)c2ccc(C(=O)Nc3cc(C)ccc3O)cc2C1=O	i	-23.0%	-25.4%	i
CC(C)(C)C(=O)C1=C(O)C(=O)N(Cc2ccccc2)C1c1ccccc1Cl (configuration not stated)	i	12.6µM*	12.4%	i
NC(=O)C1CCN(C(=S)c2ccc(-c3ccc(Br)cc3)o2)CC1	i	-8.0%	-5.5%	i
O=S(=O)(NC(=S)NC1CCCCC1)c1ccc(Br)cc1	i	20µM*	11.4%	i
COc1ccc(-c2ccc3c(c2)S(=O)(=O)c2cccc(C(=O)NCc4cccc(OC(F)(F)F)c4)c2C3=O)cc1OC	i	8.5%	0.4%	i
CC(=O)c1ccccc1OC(=O)c1ccc(-c2ccccc2)cc1	i	25.1µM*	-15.8%	i
